According to PubChem BioAssay (Tox21):
Results filed as inconclusive are left out. Calls of active or inactive are those of the source. Unless noted, calls follow the shape of the full dose curve.

Columns and labels:
[1] = qHTS assay to identify small molecule agonists of the peroxisome proliferator-activated receptor delta (PPARd) signaling pathway - cell viability counter screen (AID 743211; active = well fitted curve in the direction sought with a large enough effect in the repeat runs; an effect the other way counts as inactive or inconclusive; also: nearly all actives have a fitted effect of over 55% in size)
Procedure, shortened: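 In the same wells used for beta-lactamase reporter measurement, cytotoxicity is scored by CellTiter-Glo. HEK293H PPARd-bla cells receive compound for 17 h at 37C following a 5 h settling period.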

[2] = target: Peroxisome proliferator-activated receptor delta (Homo sapiens) (UniProt Q03181); assay: qHTS assay to identify small molecule agonists of the peroxisome proliferator-activated receptor delta (PPARd) signaling pathway (AID 743212)
Procedure, shortened: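 HEK293H PPARd-bla cells; 5 h preincubation 37 C/5% CO2; compound (DMSO) 37 C; LiveBLAzer B/G FRET substrate 2 h RT; fluorescence intensity.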

[3] = qHTS assay to identify small molecule antagonists of the peroxisome proliferator-activated receptor delta (PPARd) signaling pathway - cell viability counter screen (AID 743213; active = well fitted curve in the direction sought with a large enough effect in the repeat runs; an effect the other way counts as inactive or inconclusive; also: nearly all actives have a fitted effect of over 50% in size)
Procedure, shortened: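 PPARd-bla HEK293H cells were treated with compounds plus agonist L165041 (300 nM final) for 17 h at 37 C. Viability was then read in the same wells by CellTiter-Glo luminescence after 30 min at room temperature.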

[4] = target: Bile acid receptor (Homo sapiens) (UniProt Q96RI1); assay: qHTS assay to identify small molecule antagonists of the farnesoid-X-receptor (FXR) signaling pathway (AID 743217; active = well fitted inhibition curve with a large enough effect in the signal ratio in the repeat runs, not every such curve was filed as active; the % refers to the signal ratio)
Procedure, shortened: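 Antagonist mode against 50 uM (final) chenodeoxycholic acid stimulation in FXR-bla HEK 293T cells, 16 h at 37 °C. Inhibition detected as reduced beta-lactamase activity via LiveBLAzer B/G FRET fluorescence after 2 h at room temperature.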

[5] = qHTS assay to identify small molecule agonists of the farnesoid-X-receptor (FXR) signaling pathway - cell viability counter screen (AID 743218; active = well fitted curve in the direction sought with a large enough effect in the repeat runs; an effect the other way counts as inactive or inconclusive; also: nearly all actives have a fitted effect of over 45% in size)
Procedure, shortened: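 Cytotoxicity counter-screen run in parallel, same wells: FXR-UAS-bla HEK 293T cells dosed 16 h at 37 C, viability read by CellTiter-Glo luminescence after 30 min at room temperature.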

[6] = target: Bile acid receptor (Homo sapiens) (UniProt Q96RI1); assay: qHTS assay to identify small molecule agonists of the farnesoid-X-receptor (FXR) signaling pathway (AID 743220; active = well fitted activation curve with a large enough effect in the signal ratio in the repeat runs, not every such curve was filed as active; the % refers to the signal ratio)
Procedure, shortened: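 Beta-lactamase reporter under UAS control in GeneBLAzer FXR HEK 293T cells (5000/well) measured with LiveBLAzer FRET substrate after 2 h at room temperature. Compound exposure lasted 16 h at 37C.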

[7] = qHTS assay to identify small molecule antagonists of the farnesoid-X-receptor (FXR) signaling pathway - cell viability counter screen (AID 743221; active = well fitted cell-killing curve with a large enough effect in the repeat runs, not every such curve was filed as active; also: nearly all actives have a fitted effect of over 50% in size)
Procedure, shortened: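 Here viability was scored by luminescence after CellTiter-Glo addition to wells already read for beta-lactamase. Prior treatment: compound plus CDCA (50 uM final), 16 h, 37 C, HEK 293T FXR-bla cells.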

[8] = target: Vitamin D3 receptor (Homo sapiens) (UniProt P11473); assay: qHTS assay to identify small molecule agonists of the vitamin D receptor (VDR) signaling pathway (AID 743222)
Procedure, shortened: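 Quantitative HTS agonist-mode screen: compounds in DMSO were pin-transferred onto VDR-bla cells and incubated 16 h at 37C, 5% CO2. Reporter activity was detected with LiveBLAzer B/G FRET substrate after 2 h at room temperature.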

[9] = qHTS assay to identify small molecule agonists of the vitamin D receptor (VDR) signaling pathway - cell viability counter screen (AID 743224; active = well fitted curve in the direction sought with a large enough effect in the repeat runs; an effect the other way counts as inactive or inconclusive; also: series mostly up to about 63 µM; nearly all actives have a fitted effect of over 50% in size)
Procedure, shortened: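 Viability is measured in the same wells as the VDR-bla reporter assay: after 16 h compound treatment and 2 h substrate loading, CellTiter-Glo is added and luminescence read 30 min later.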

[10] = qHTS assay to identify small molecule antagonists of the vitamin D receptor (VDR) signaling pathway - cell viability counter screen (AID 743225; active = well fitted curve in the direction sought with a large enough effect in the repeat runs; an effect the other way counts as inactive or inconclusive; also: nearly all actives have a fitted effect of over 50% in size)
Procedure, shortened: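 Compounds were pinned onto VDR-bla HEK 293T cells together with 1-alpha,25-dihydroxyvitamin D3 at 3 nM final. After 16 h at 37C and 5% CO2 plus the reporter readout, cell viability was measured by CellTiter-Glo luminescence (30 min, room temperature).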

[11] = qHTS assay to identify small molecule agonists of the NFkB signaling pathway (AID 1159509; active = well fitted curve in the direction sought with a large enough effect in the signal ratio in the repeat runs, not every such curve was filed as active; the % refers to the signal ratio; also: series mostly up to about 61 µM)
Procedure, shortened: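 ME-180 NFkB-bla, 2,000 cells/well, overnight plating; cpd pinned in DMSO, 5 h 37 C; B/G FRET substrate 1.5 h RT; ex 405, em 460/530 nm.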

[12] = qHTS assay to identify small molecule agonists of the NFkB signaling pathway - cell viability counter screen (AID 1159515); also: series mostly up to about 61 µM; nearly all actives have a fitted effect of over 55% in size
Procedure, shortened: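 Multiplexed viability readout: after the 5 hr compound exposure and 1.5 hr FRET substrate step, CellTiter-Glo reagent went into the same NFkB-bla ME-180 wells; ATP luminescence was measured after 30 min at room temperature.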

[13] = qHTS assay to identify small molecule agonists of the endoplasmic reticulum stress response signaling pathway (AID 1159516; active = well fitted activation curve with a large enough effect in the signal ratio in the repeat runs, not every such curve was filed as active; the % refers to the signal ratio)
Procedure, shortened: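 Tox21 10K library screened in quantitative HTS format on ESRE-bla HeLa cells, a beta-lactamase reporter under ER stress response element control; 5 hr treatment, FRET read.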

[14] = qHTS assay to identify small molecule agonists of the endoplasmic reticulum stress response signaling pathway - cell viability counter screen (AID 1159517)
Procedure, shortened: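 HeLa cells carrying an ESRE-driven beta-lactamase reporter receive compound for 5 hr at 37 C. Cell viability is then gauged with CellTiter-Glo by luminescence, 30 min at room temperature.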

[15] = qHTS assay to identify small molecule antagonists of the retinoid-related orphan receptor gamma (ROR-gamma) signaling pathway - cell viability counter screen (AID 1159520; active = well fitted curve in the direction sought with a large enough effect in the repeat runs; an effect the other way counts as inactive or inconclusive; also: nearly all actives have a fitted effect of over 50% in size)
Procedure, shortened: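 Cytotoxicity was read from cellular ATP (CellTiter-Glo luminescence) after 16 hr at 37 C with 1 uM doxycycline induction. The inducer was added 2 hr after compound transfer to Tet-on ROR gamma CHO cells.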

[16] = target: Nuclear receptor ROR-gamma (Homo sapiens) (UniProt P51449); assay: qHTS assay to identify small molecule antagonists of the retinoid-related orphan receptor gamma (ROR-gamma) signaling pathway (AID 1159521; active = well fitted curve in the direction sought with a large enough effect in the repeat runs; an effect the other way counts as inactive or inconclusive)
Procedure, shortened: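 Test compounds were applied to Tet-on RORγ CHO cells 2 h ahead of doxycycline hyclate (1 uM final). Luciferase reporter activity was quantified by luminescence after 16 h at 37 C and 5% CO2.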

[17] = qHTS assay to identify small molecule agonists of the AP-1 signaling pathway - cell viability counter screen (AID 1159525); also: nearly all actives have a fitted effect of over 55% in size
Procedure, shortened: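 Luminescent ATP readout (Cell Titer Glo, 30 min RT), normalised to DMSO and tetra n-octyl ammonium bromide controls. Cells were ME-180 AP-1-bla in 0.5% dialyzed FBS Opti-MEM, with a 5 h, 37 °C compound exposure.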

[18] = qHTS assay to identify small molecule agonists of the AP-1 signaling pathway (AID 1159526)
[19] = target: Peroxisome proliferator-activated receptor delta (Homo sapiens) (UniProt Q03181); assay: qHTS assay to identify small molecule antagonists of the peroxisome proliferator-activated receptor delta (PPARd) signaling pathway (AID 743215; active = well fitted inhibition curve with a large enough effect in the signal ratio in the repeat runs, not every such curve was filed as active; the % refers to the signal ratio;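 also: cells stimulated with agonist L165041 at 300 nM final during compound exposure; series mostly up to about 62 µM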)
Procedure, shortened: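 Inhibition of L165041-driven (300 nM final) PPARd signaling is scored in HEK293H UAS-bla cells. Exposure lasts 17 h at 37 C; beta-lactamase activity is then read by FRET substrate fluorescence after 2 h at room temperature.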

[20] = target: Vitamin D3 receptor (Homo sapiens) (UniProt P11473); assay: qHTS assay to identify small molecule antagonists of the vitamin D receptor (VDR) signaling pathway (AID 743223; active = well fitted inhibition curve with a large enough effect in the signal ratio in the repeat runs, not every such curve was filed as active; the % refers to the signal ratio)
Procedure, shortened: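 Inhibition of agonist-driven VDR signalling is scored in VDR-bla cells: 3 nM final 1alpha,25-dihydroxyvitamin D3 plus compound, 16 h at 37C, then beta-lactamase detection by FRET substrate fluorescence after 2 h.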

Measured: Potency

Sequence of Bile acid receptor (Homo sapiens) (Q96RI1 whole entry, looked up): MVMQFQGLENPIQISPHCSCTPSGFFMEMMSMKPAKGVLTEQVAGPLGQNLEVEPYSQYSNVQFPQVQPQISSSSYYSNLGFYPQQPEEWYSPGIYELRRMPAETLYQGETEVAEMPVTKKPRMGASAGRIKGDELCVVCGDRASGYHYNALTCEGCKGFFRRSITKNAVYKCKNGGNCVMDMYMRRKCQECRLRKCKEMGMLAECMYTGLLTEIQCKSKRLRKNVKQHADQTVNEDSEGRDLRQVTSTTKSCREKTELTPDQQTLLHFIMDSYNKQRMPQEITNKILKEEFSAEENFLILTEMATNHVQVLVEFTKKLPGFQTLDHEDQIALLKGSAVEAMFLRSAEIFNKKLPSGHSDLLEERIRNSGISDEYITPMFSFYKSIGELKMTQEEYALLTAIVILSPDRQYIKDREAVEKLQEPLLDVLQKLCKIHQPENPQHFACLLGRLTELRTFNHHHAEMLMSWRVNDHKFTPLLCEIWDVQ
Sequence of Peroxisome proliferator-activated receptor delta (Homo sapiens) (Q03181 whole entry, looked up): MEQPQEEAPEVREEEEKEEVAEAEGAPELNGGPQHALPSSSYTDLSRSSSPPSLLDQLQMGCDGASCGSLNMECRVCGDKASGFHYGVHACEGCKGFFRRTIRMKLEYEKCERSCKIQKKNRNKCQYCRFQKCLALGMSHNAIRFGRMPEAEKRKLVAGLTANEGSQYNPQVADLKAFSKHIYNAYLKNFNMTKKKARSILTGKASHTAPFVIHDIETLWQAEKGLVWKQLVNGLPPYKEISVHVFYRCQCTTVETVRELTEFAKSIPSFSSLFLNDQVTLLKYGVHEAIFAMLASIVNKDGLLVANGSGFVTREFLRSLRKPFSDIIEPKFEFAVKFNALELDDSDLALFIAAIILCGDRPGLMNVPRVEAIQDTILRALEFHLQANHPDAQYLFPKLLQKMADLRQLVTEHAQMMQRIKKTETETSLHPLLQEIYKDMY
Sequence of Vitamin D3 receptor (Homo sapiens) (P11473 whole entry, looked up): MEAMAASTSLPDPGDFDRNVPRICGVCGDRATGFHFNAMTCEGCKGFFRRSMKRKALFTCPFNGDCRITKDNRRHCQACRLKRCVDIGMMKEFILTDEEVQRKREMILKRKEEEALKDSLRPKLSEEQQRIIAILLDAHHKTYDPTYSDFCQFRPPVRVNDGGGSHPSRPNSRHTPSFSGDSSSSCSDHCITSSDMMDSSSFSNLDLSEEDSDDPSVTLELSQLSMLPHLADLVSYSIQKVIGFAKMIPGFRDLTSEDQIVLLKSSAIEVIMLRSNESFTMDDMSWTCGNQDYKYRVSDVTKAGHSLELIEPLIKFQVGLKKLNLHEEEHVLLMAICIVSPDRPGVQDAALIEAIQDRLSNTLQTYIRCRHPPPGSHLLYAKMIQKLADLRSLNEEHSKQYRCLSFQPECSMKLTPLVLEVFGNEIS

C[C@]12CC[C@H]3[C@@H](CCC4=CC(=O)CC[C@@]43C)[C@@H]1CC[C@@H]2C(=O)O
inactive: [1] | [2] | [3] | [4] | [5] | [6] | [7] | [8] | [9] | [10] | [11] | [12] | [13] | [14] | [15] | [16] | [17] | [18]

CN1C[C@@H](NS(=O)(=O)N(C)C)C[C@@H]2c3cccc4c3c(cn4C)C[C@H]21
inactive: [1] | [2] | [3] | [19] | [7] | [8] | [9] | [10] | [11] | [12] | [13] | [14] | [15] | [16] | [17] | [18]

CCCSC(=O)Cl
inactive: [1] | [2] | [3] | [19] | [4] | [6] | [7] | [20] | [9] | [10] | [11] | [12] | [13] | [14] | [15] | [16] | [17] | [18]

OCCSCSCCO
inactive: [1] | [2] | [3] | [19] | [7] | [8] | [20] | [9] | [10] | [11] | [12] | [13] | [14] | [15] | [16] | [17] | [18]

COP(N)(=S)Oc1ccccc1C(=O)OC(C)C (configuration not stated)
inactive: [1] | [2] | [3] | [19] | [5] | [7] | [8] | [9] | [10] | [11] | [12] | [13] | [14] | [15] | [16] | [17] | [18]

C[N+](=O)[O-]
inactive: [1] | [2] | [3] | [19] | [5] | [7] | [8] | [20] | [11] | [12] | [13] | [14] | [15] | [16] | [17] | [18]

CCOC(=O)C(c1c(O)c2ccccc2oc1=O)c1c(O)c2ccccc2oc1=O
inactive: [1] | [2] | [3] | [19] | [5] | [7] | [9] | [11] | [12] | [13] | [14] | [15] | [16] | [17] | [18]

C=C(C)CN(CC)c1c([N+](=O)[O-])cc(C(F)(F)F)cc1[N+](=O)[O-]
inactive: [1] | [2] | [3] | [19] | [7] | [8] | [11] | [12] | [13] | [14] | [15] | [16] | [17] | [18]

N#CC(O)c1ccccc1 (configuration not stated)
inactive: [1] | [2] | [3] | [19] | [4] | [6] | [7] | [8] | [11] | [12] | [13] | [14] | [15] | [16] | [17] | [18]
